Measurements as given in PubChem BioAssay (Tox21).
Several values for one entry are separate records, joined by “and”; a condition that tells them apart may be missing. Equal entries are not always repeated. Records with an inconclusive call do not appear. Activity calls are given as the source filed them. Unless noted, calls come from the whole dose curve; as a rule, active = well fitted curve in the direction sought with a large enough effect in the repeat runs; inconclusive = weak or mixed curves; inactive = no such curve, though single readings can be large; an effect the other way counts as inactive or inconclusive.

Assays:
[1] = qHTS assay to identify small molecule antagonists of the estrogen related receptor (ERR) signaling pathway from Tox21 library - cell viability counter screen (AID 1224834); note: nearly all actives have a fitted effect of over 30% in size; note: potency is the fitted concentration of half-maximal effect
Summary of the method: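 Seeded ERR cells were rested 6 h at 37 C/5% CO2 before compounds, positive and negative controls or DMSO were added. Incubation continued for 17.5 h, and viability was then quantified by CellTiter-Fluor fluorescence.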

[2] = target: Luciferin 4-monooxygenase (Photinus pyralis) (UniProt P08659); experiment: qHTS assay to identify small molecule inhibitors of firefly luciferase (AID 1224835); note: nearly all actives have a fitted effect of over 25% in size; note: potency is the fitted concentration of half-maximal effect
Sequence of Luciferin 4-monooxygenase (Photinus pyralis) (P08659 whole entry, looked up): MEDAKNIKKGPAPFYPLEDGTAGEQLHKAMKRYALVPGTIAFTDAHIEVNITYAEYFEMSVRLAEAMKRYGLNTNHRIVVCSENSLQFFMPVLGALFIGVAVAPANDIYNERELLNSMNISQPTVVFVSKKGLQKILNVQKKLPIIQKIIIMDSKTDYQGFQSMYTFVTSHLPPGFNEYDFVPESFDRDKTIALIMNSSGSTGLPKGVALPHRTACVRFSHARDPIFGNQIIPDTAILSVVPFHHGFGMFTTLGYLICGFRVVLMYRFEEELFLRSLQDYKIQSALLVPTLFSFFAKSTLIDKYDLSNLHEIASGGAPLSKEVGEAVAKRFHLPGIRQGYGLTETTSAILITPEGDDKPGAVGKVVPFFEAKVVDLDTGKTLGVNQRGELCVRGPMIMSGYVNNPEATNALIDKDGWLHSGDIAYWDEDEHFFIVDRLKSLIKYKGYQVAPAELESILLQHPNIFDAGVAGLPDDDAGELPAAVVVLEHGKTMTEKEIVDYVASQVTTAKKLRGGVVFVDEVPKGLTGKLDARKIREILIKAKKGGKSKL
Summary of the method: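 Biochemical qHTS: compounds run as interplate titrations against purified firefly enzyme, with D-luciferin and ATP each at its KM concentration. Light output recorded by CCD imaging.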

[3] = qHTS assay to identify small molecule agonists of the constitutive androstane receptor (CAR) signaling pathway - cell viability counter screen (AID 1224836); note: nearly all actives have a fitted effect of over 45% in size; note: potency is the fitted concentration of half-maximal effect
Summary of the method: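 HepG2 cells stably carrying hCAR and a CYP2B6-2.2kb reporter; 15-concentration compounds plus PK11195 (final 0.75 uM), 23 hr at 37 C/5% CO2. Viability read by CellTiter-Fluor fluorescence.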

[4] = qHTS assay to identify small molecule antagonists of the constitutive androstane receptor (CAR) signaling pathway - cell viability counter screen (AID 1224837); note: nearly all actives have a fitted effect of over 45% in size; note: potency is the fitted concentration of half-maximal effect
Summary of the method: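 To flag cytotoxic false antagonists, HepG2 hCAR/CYP2B6-2.2kb cells were treated 23 hr with 15-concentration compound series and 50 nM CITCO at 37 C/5% CO2; CellTiter-Fluor fluorescence was the measured end point.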

[5] = qHTS assay to identify small molecule antagonists of the estrogen related receptor signaling pathway with the pleiotropic PPARgamma coactivator (PGC) from Tox21 10K library - cell viability counter screen (AID 1224840; active = well fitted cell-killing curve with a large enough effect in the repeat runs, not every such curve was filed as active; note: nearly all actives have a fitted effect of over 40% in size; note: potency is the fitted concentration of half-maximal effect)
Summary of the method: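 Seeded PGC/ERR cells (2,000/well, 6 h, 37 C/5% CO2) get compound by pin tool; 17.5 h incubation at 37 C; CellTiter-Fluor added, 30 min, fluorescence measured.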

[6] = qHTS assay to identify small molecule antagonists of the estrogen related receptor signaling pathway with the pleiotropic PPARgamma coactivator (PGC) from Tox21 10K library (AID 1224841; call rule not given here; note: actives are mostly falling curves and most rising ones were filed inactive; nearly all actives have a fitted effect of over 50% in size; note: potency is the fitted concentration of half-maximal effect)
Summary of the method: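 Test chemicals dissolved in DMSO were applied to pre-incubated (6 h) PGC/ERR cells at 2,000 cells/well for an 18 h, 37 C treatment; reporter luminescence was then read using One-Glo.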

[7] = target: Thyrotropin receptor (Homo sapiens) (UniProt P16473); experiment: qHTS assay to identify small molecule agonists of the thyroid stimulating hormone receptor (TSHR) signaling pathway (AID 1224843; calls by dose curve; note: nearly all actives have a fitted effect of over 45% in size; note: potency is the fitted concentration of half-maximal effect; for activation: % is set by controls: 0 for no effect and ±100 for the full control effect)
Sequence of Thyrotropin receptor (Homo sapiens) (P16473 whole entry, looked up): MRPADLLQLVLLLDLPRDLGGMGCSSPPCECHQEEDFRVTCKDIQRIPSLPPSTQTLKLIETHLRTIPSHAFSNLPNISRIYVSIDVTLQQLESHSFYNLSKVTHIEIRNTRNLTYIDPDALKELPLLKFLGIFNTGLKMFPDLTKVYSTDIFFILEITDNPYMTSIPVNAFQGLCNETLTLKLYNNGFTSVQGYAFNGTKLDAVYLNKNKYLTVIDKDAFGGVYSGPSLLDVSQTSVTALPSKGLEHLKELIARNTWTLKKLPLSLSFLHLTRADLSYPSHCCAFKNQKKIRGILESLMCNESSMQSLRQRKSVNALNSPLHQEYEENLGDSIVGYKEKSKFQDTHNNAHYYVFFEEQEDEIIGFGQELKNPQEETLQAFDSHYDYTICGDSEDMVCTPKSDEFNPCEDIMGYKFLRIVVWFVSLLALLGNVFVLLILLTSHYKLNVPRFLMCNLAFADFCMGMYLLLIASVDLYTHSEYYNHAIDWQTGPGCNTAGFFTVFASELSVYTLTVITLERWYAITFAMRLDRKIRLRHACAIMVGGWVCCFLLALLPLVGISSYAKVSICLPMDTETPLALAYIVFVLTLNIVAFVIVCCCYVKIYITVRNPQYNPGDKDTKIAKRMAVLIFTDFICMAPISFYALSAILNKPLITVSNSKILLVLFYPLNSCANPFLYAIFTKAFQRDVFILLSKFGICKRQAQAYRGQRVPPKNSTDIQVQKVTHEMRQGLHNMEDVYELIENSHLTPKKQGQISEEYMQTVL
Summary of the method: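 HEK293/TSHR, 800 cells/well; cpd 30 min RT; add cAMP-d2 + anti-cAMP-cryptate, 1 h RT; fluorescence read on plate reader. 15-pt titration, n=3.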

[8] = qHTS assay to identify small molecule agonists of the hypoxia (HIF-1) signaling pathway - cell viability counter screen (AID 1224844; calls by dose curve; note: nearly all actives have a fitted effect of over 50% in size; note: potency is the fitted concentration of half-maximal effect)
Summary of the method: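 HRE-bla ME-180; 0.5% dFBS; cpd 17 h, 37C, 5% CO2; CellTiter-Glo lum., 30 min RT, post-FRET read, same wells.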

[9] = qHTS assay to identify small molecule agonists of H2AX (AID 1224845; active = well fitted activation curve with a large enough effect in the signal ratio in the repeat runs, not every such curve was filed as active; the % refers to the signal ratio; note: potency is the fitted concentration of half-maximal effect)
Summary of the method: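 Wild-type CHO-K1 cells, plated overnight, exposed 3hr at 37C to 15 concentrations (0.76% DMSO final). Lysed, then HTRF anti-pH2AX (S139) cryptate and anti-H2AX-d2 antibodies, 24 hr room temperature; 665/620 nm emission read.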

[10] = qHTS assay to identify small molecule agonists of the hypoxia (HIF-1) signaling pathway (AID 1224846; active = well fitted activation curve with a large enough effect in the signal ratio in the repeat runs, not every such curve was filed as active; the % refers to the signal ratio; note: % is set by controls: 0 for no effect and ±100 for the full control effect)
Summary of the method: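 Reporter induction in HRE-bla ME-180 cells is taken as agonism: cells sit 5 hrs after plating, receive compounds or DMSO only, incubate 17 hrs at 37C under 5% CO2, and are loaded with CCF4-AM for beta-lactamase FRET measurement.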

[11] = qHTS assay to identify small molecule agonists of H2AX - cell viability counter screen (AID 1224847; calls by dose curve; note: nearly all actives have a fitted effect of over 30% in size; note: potency is the fitted concentration of half-maximal effect)
Summary of the method: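 CHO-K1 cells plated overnight at 37C, then exposed 3 h at 37C to compounds at 15 concentrations (0.76% DMSO final). Viability by CellTiter-Glo luminescence after 30 min at room temperature.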

[12] = qHTS assay to identify small molecule antagonists of the estrogen related receptor (ERR) signaling pathway from Tox21 library (AID 1224848); note: nearly all actives have a fitted effect of over 50% in size; note: potency is the fitted concentration of half-maximal effect
Summary of the method: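 Compounds dissolved in DMSO are pin-transferred onto ERR reporter cells (2,000 per well) that have settled for 6 h at 37 C. Plates then incubate 18 h at 37 C before ONE-Glo luciferase reagent and a luminescence read 30 min later.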

[13] = qHTS assay to identify small molecule agonists of the estrogen related receptor (ERR) signaling pathway from Tox21 library (AID 1224849; calls by dose curve; note: % is set by controls: 0 for no effect and ±100 for the full control effect; nearly all actives have a fitted effect of over 15% in size); conditions: ERR reporter cell line, ONE-Glo luciferase, 18 h; at 92.4 µM (top of the series) unless noted
Summary of the method: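 Tox21 compounds tested for ERR agonism in an NTP reporter cell line: 18 h treatment at 37 C, then ONE-Glo luminescence.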

[14] = qHTS RealTime-Glo MT Cell Viability Assay in HepG2 cells - 24 hour (AID 1224867); note: nearly all actives have a fitted effect of over 50% in size; note: potency is the fitted concentration of half-maximal effect
Summary of the method: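 Cells + NanoLuc/prosubstrate dispensed (600 cells/well) → 5 h at 37 C/5% CO2 → compounds in DMSO transferred → 40 h incubation at 37 C, luminescence read at 0, 8, 16, 24, 32, 40 h.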

[15] = qHTS RealTime-Glo MT Cell Viability Assay in HEK293 cells - 32 hour (AID 1224868); note: nearly all actives have a fitted effect of over 50% in size; note: potency is the fitted concentration of half-maximal effect
Summary of the method: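 Tox21 10K qHTS, HEK293, 600 cells/well, RealTime-Glo reagent co-dispensed with cells; 5 h preincubation, compound by pintool, 37 C, luminescence at 0–40 h.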

[16] = A CellTox Green Cytotoxicity Assay to monitor cytotoxicity in HEK293 cells - 0 hour (AID 1224869)
Summary of the method: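 Tox21 screen in HEK293: membrane-impermeant cyanine dye fluoresces on binding dead-cell DNA; compound pinned 5 h post-seeding, plates held at 37 C, signal read repeatedly through 40 h.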

[17] = qHTS RealTime-Glo MT Cell Viability Assay in HepG2 cells - 40 hour (AID 1224870); note: nearly all actives have a fitted effect of over 50% in size; note: potency is the fitted concentration of half-maximal effect
Summary of the method: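 HepG2 cells (600/well) mixed with RealTime-Glo MT reagent, settled 5 h at 37 C/5% CO2 before compound addition. Nonlytic NanoLuc luminescence from viable-cell prosubstrate reduction read repeatedly during 40 h treatment at 37 C.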

[18] = target: Nuclear receptor subfamily 1 group I member 3 (Homo sapiens) (UniProt Q14994); experiment: qHTS assay to identify small molecule antagonists of the constitutive androstane receptor (CAR) signaling pathway (AID 1224838);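 note: HepG2 cells stably expressing hCAR with CYP2B6 luciferase reporter stimulated by CITCO; potency is the fitted concentration of half-maximal effect; nearly all actives have a fitted effect of over 40% in size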
Sequence of Nuclear receptor subfamily 1 group I member 3 (Homo sapiens) (Q14994 whole entry, looked up): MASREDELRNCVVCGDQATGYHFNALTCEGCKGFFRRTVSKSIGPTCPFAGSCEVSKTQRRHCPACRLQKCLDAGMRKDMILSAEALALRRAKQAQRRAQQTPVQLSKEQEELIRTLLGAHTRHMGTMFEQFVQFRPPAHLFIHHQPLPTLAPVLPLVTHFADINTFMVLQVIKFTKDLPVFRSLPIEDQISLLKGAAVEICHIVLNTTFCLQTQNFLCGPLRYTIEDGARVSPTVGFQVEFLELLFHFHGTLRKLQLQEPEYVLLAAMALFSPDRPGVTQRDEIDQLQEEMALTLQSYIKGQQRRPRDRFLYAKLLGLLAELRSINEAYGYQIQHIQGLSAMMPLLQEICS
Summary of the method: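 Human hepatoma HepG2 cells expressing hCAR and a CYP2B6 promoter (2.2 kb) luciferase construct; compound titration (15 points) with 50 nM CITCO final, 24 h at 37 C/5% CO2; luminescence via ONE-Glo after 30 min at room temperature.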

[19] = target: Nuclear receptor subfamily 1 group I member 3 (Homo sapiens) (UniProt Q14994); experiment: qHTS assay to identify small molecule agonists of the constitutive androstane receptor (CAR) signaling pathway (AID 1224839);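 note: HepG2 cells stably carrying human CAR and a CYP2B6 luciferase reporter; % is set by controls: 0 for no effect and ±100 for the full control effect; nearly all actives have a fitted effect of over 15% in size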
Summary of the method: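 HepG2 cells stably co-transfected with hCAR and a CYP2B6-2.2kb luciferase reporter; compounds at 15 concentrations with 0.75 uM PK11195 present. After 24 hr at 37 C, luciferase read by ONE-Glo luminescence.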

[20] = qHTS assay to identify small molecule agonists of the estrogen related receptor signaling pathway with the pleiotropic PPARgamma coactivator (PGC) from Tox21 10K library (AID 1224842); note: % is set by controls: 0 for no effect and ±100 for the full control effect; nearly all actives have a fitted effect of over 15% in size
Summary of the method: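 PGC/ERR reporter cell line, 2,000 cells per well, incubated 6 h at 37 C before 23 nL compound in DMSO was added. After 18 h at 37 C, One-Glo luminescence read following 30 min at room temperature.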

Cc1nn(-c2cc(NS(C)(=O)=O)c(Cl)cc2Cl)c(=O)n1C(F)F
inactive: Potency [1] | Potency [2] | Potency [3] | Potency [4] | Potency [5] | Potency [6] | Potency [7] | Potency [8] | Potency [9] | Potency [10] | Potency [11] | Potency [12] | activity change, positive = activation [13] -8.62% | Potency [14] | Potency [15] | Potency [16] | Potency [17]

[O-][Cl+3]([O-])([O-])O
inactive: Potency [1] | Potency [2] | Potency [3] | Potency [4] | Potency [5] | Potency [8] | Potency [10] | Potency [11] | Potency [14] | Potency [15] | Potency [16] | Potency [17]

Cc1ccc2cc3c(ccc4ccccc43)c3c2c1CC3
active: Potency [2] 11.3 µM | Potency [18] 0.865 µM
inactive: Potency [1] | Potency [3] | Potency [19] | Potency [5] | Potency [7] | Potency [8] | Potency [9] | Potency [11] | Potency [14] | Potency [15] | Potency [16] | Potency [17]

CC(Cc1ccccc1)N(C)Cc1ccco1 (centres undefined)
inactive: Potency [1] | Potency [2] | Potency [3] | Potency [4] | Potency [5] | Potency [7] | Potency [8] | Potency [9] | Potency [10] | Potency [11] | Potency [14] | Potency [15] | Potency [16] | Potency [17]

[O]=[Cr](=[O])([OH])[O][Cr](=[O])(=[O])[OH]
active: Potency [1] 13.8 µM and 24.3 µM | Potency [3] 15.5 µM and 15.3 µM | Potency [4] 11 µM and 9.67 µM | Potency [5] 3.85 µM | Potency [8] 2.78 µM and 12.3 µM | Potency [9] 101 µM | Potency [15] 4.41 µM and 4.36 µM
inactive: Potency [2] | Potency [7] | Potency [16]

CCN(CC)CCN1C(=O)CN=C(c2ccccc2F)c2cc(Cl)ccc21
inactive: Potency [1] | Potency [2] | Potency [3] | Potency [4] | Potency [5] | Potency [6] | Potency [20] | Potency [7] | Potency [8] | Potency [9] | Potency [10] | Potency [11] | Potency [12] | activity change, positive = activation [13] -10.4% [at 42.5 µM] | Potency [15] | Potency [16] | Potency [17]

CC(O)C(=O)[O][Hg][c]1ccccc1 (centres undefined)
inactive: Potency [19] | activity change, positive = activation [13] -80.9% | Potency [16]
active: Potency [1] 4.33 µM | Potency [2] 3.99 µM | Potency [3] 4.86 µM | Potency [18] 4.33 µM | Potency [5] 3.06 µM | Potency [6] 4.86 µM | Potency [7] 2.43 µM | Potency [8] 1.38 µM | Potency [11] 6.35 µM | Potency [12] 3.86 µM | Potency [14] 2.45 µM | Potency [17] 2.75 µM
